# The sample as a whole holds a higher share of hits than the screen did.
# IL1B secr inh: qHTS for Inhibitors of Inflammasome Signaling: IL-1-beta AlphaLISA Primary Screen. 360,000 tested, 4.7% active. activity change, % at 57.5 µM. THP-1 LPS/ATP IL-1B secretion, AlphaLISA, 16 h; stronger effect = lower value; in the data active = activity change below about -50%; inconclusive = mostly about -30% to -49%
#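 THP-1 cells pretreated 1 hr with compounds (up to 57.5 uM final), then stimulated with LPS (250 ng/mL final) plus ATP (1.25 mM final); secreted IL-1B measured by AlphaLISA after 16 hr, decreased signal indicating inhibition.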
# HT1080 IDH1KD tx: qHTS for induction of synthetic lethality in tumor cells producing 2HG: qHTS for the HT-1080-IDH1KD cell line; HT-1080 IDH1 knockdown viability, ATP luminescence, 48 h; Potency, µM (series often up to 46.1 µM), most hits filed as cytotoxic; 360,000 tested, 2% active
#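 In this qHTS, HT-1080 cells depleted of IDH1 are exposed for 48 h at 37 °C to compound titrations. Toxicity is scored from CellTiter-Glo luminescence, with DMSO as full viability and medium alone as none.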
# TDP1 cell noCPT: qHTS for Inhibitors of human tyrosyl-DNA phosphodiesterase 1 (TDP1): qHTS in cells in absence of CPT; DT40 Tdp1-/- hTDP1 cells, no CPT, ATP luminescence, 48 h; AID 686978, 2013; Potency, µM (highest dose often 46.2 µM), most hits filed as inhibitors; 420,000 tested, 15% active; also: nearly all actives have a fitted effect of over 55% in size
#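 Luminescent ATP content (CellTiter-Glo) served as the growth readout. Knockout chicken DT40 cells expressing human TDP1 were exposed to compounds without camptothecin for a minimum 48 hr at 37 °C.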
# ALOX12 inh: Primary qHTS assay for inhibitors of human arachidonate 12S-lipoxygenase (ALOX12): Round 2; Polyunsaturated fatty acid lipoxygenase ALOX12 (Homo sapiens), P18054; 580,000 tested, 1.1% active; Potency, µM (series often up to 108 µM), usual class: inhibitors; purified 12hLO, xylenol orange hydroperoxide absorbance
# Target sequence (P18054 whole entry, looked up): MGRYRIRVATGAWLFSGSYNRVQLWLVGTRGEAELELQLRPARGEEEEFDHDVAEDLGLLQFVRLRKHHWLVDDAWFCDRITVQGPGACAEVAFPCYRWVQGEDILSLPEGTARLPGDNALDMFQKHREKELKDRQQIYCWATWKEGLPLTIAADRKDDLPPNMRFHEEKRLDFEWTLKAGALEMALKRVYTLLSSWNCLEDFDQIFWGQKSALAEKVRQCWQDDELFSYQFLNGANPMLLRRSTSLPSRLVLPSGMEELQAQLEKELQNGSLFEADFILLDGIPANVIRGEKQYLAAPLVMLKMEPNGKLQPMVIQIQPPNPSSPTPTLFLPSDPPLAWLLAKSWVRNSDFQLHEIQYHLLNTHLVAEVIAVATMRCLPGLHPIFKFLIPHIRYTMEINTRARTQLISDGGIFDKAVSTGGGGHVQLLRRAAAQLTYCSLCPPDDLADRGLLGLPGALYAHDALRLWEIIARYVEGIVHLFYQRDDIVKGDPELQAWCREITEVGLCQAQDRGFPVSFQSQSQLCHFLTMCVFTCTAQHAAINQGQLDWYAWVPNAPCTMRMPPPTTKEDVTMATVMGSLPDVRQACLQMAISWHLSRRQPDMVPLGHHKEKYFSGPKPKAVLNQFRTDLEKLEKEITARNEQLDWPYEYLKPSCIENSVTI
#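 Hydroperoxide product was detected by ferrous iron/xylenol orange as the 573 to 405 nm absorbance ratio. Arachidonic acid at 40 uM (final) was turned over for 30 min at room temperature by 150 nM human 12hLO, pH 7.0 Hepes buffer, after 15 min compound preincubation.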
# TDP1 cell CPT: qHTS for Inhibitors of human tyrosyl-DNA phosphodiesterase 1 (TDP1): qHTS in cells in presence of CPT. chicken DT40 Tdp1-/-;hTDP1 cells + 20 nM CPT, ATP luminescence, 48 h. Potency, µM (highest dose often 46.2 µM), hits mostly inhibitors. 420,000 tested, 12% active. AID 686979, 2013; also: nearly all actives have a fitted effect of over 55% in size
#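 Chicken DT40 Tdp1-/- cells complemented with human TDP1, 400 cells/well, exposed to compounds plus 20 nM camptothecin for at least 48 h at 37 C; viability read as ATP content by CellTiter-Glo luminescence.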
# HT1080-NT tox: qHTS for induction of synthetic lethality in tumor cells producing 2HG: qHTS for the HT-1080-NT fibrosarcoma cell line; HT-1080-NT fibrosarcoma viability, CellTiter-Glo ATP luminescence, 48 h; Potency, µM (doses to about 46.1 µM), most hits filed as cytotoxic; 360,000 tested, 1.6% active; AID 686970, 2013;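 also: NT is the 2HG producing partner of a matched IDH1 knockdown line; nearly all actives have a fitted effect of over 55% in size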
#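 HT-1080-NT; 750 cells/well; 5% FBS RPMI; 48 h compound, 37 degrees C; CellTiter-Glo luminescence; curve fitting and curve-class assignment.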
# Numbers stand for hits; - = inactive; ? = inconclusive; . = not tested or not shown. Unless noted, calls follow the shape of the dose curve; as a rule, active = well fitted curve in the direction sought with a large enough effect; inconclusive = small, poorly fitted or top-dose-only effect, or another doubt; inactive = no such curve, though single readings can be large; an effect the other way counts as inactive or inconclusive.
SMILES,IL1B secr inh,HT1080 IDH1KD tx,TDP1 cell noCPT,ALOX12 inh,TDP1 cell CPT,HT1080-NT tox
O=C(Cc1ccccc1)NCc1ccc2c(c1)OCO2,-,-,-,-,-,-
CCc1ccccc1NC(=O)c1sc(-n2nc(C)c(Cl)c2C)nc1C,.,.,.,-,.,.
CC(=O)c1ccc(N2CCN(Cc3nc(-c4cccs4)no3)CC2)c(F)c1,.,.,.,-,.,.
O=C(O)c1cccc(-c2cc3ccccc3oc2=O)c1,.,.,.,-,.,.
NCCSCc1cccs1,.,.,.,-,.,.
O=[N+]([O-])c1ccccc1/C=N/Nc1nnc(-c2ccccc2)c(-c2ccccc2)n1,-,-,1.64µM,-,2.06µM,-
CC1=NN(C(N)=S)C(=O)C1N=Nc1ccccc1C(=O)O (stereo unspecified),-,-,-,-,-,-
O=c1cc(-c2ccccc2)[nH]c2nc3ccccc3n12,-,?,9.2µM,-,9.2µM,?
COc1ccc(CCC(=O)Nc2ccc(-c3noc(-c4ccc(OC)c(OC)c4)n3)cc2)cc1,-,-,?,-,-,-
c1ccc(C[C@H]2CNCCN2CCc2cccc3ccccc23)cc1,-,-,10.3µM,?,?,-
CC(C)(C)NC(=O)C(c1ccc(-c2ccccc2)cc1)n1c(=O)c(-c2ccco2)nc2ccccc21 (stereo unspecified),-,-,?,39.8µM,?,?
COc1ccccc1OCCN1CSC(=S)N(C)C1,-107.3,7.31µM,1.84µM,-,1.16µM,9.2µM
CCc1nccn1CCC(=O)N1CCCC(Nc2ccc(C(C)C)cc2)C1 (stereo unspecified),-,-,18.4µM,-,?,-
O=C(CCC(=O)N1CCN(c2ccc(O)cc2)CC1)c1cccs1,-,-,23µM,-,?,-
CC(C)Sc1ncc(Cl)c(C(=O)N(Cc2ccc(N(C)C)cc2)C2CCS(=O)(=O)C2)n1 (stereo unspecified),.,.,?,-,16µM,.
Cc1cc(C)c(C)c(S(=O)(=O)Nc2ccc3cn[nH]c3c2)c1C,-,-,21µM,-,?,-
COc1ccc([C@H]2[C@H]3C=CC[C@@H](C)[C@@H]3C(=O)N2Cc2ccccc2)cc1Cl,-,-,16µM,?,?,-
Cc1cc(C(=O)CN2CCC(C(=O)c3ccccc3)CC2)c(C)n1C(C)C,.,.,.,-,.,.
NCc1oc(-c2ccccc2)cc1C(=O)O,-,-,-,10µM,-,-
COc1ccc(NC(=O)Nc2nnc(C(C)C)s2)cc1,-,-,?,-,-,-
COc1ccc(S(=O)(=O)N2CCCC2CNC(=O)C(=O)NCCc2ccccc2)cc1 (stereo unspecified),-,18µM,7.3µM,-,7.3µM,?
Nc1ccccc1SCc1c(Cl)cccc1Cl,-,-,-,-,?,-
O=C(Nc1ccc(Oc2ccccc2)cc1)O[C@@H]1CO[C@H]2[C@@H]1OC[C@@H]2NC(=O)c1ccccn1,.,.,.,-,.,.
Cc1cc(NS(=O)(=O)c2ccc(NC(=O)Nc3ccccc3)cc2)no1,-,-,-,-,-,-
Cc1ccc(C(=O)Nc2cccc(S(=O)(=O)N3CCOCC3)c2)cc1[N+](=O)[O-],-,-,?,-,12µM,-
SMILES,IL1B secr inh,HT1080 IDH1KD tx,TDP1 cell noCPT,ALOX12 inh,TDP1 cell CPT,HT1080-NT tox
Cc1cc(N2CCN(C(c3ccnc4ccccc34)c3nnnn3-c3c(C)cccc3C)CC2)c2ccccc2n1 (stereo unspecified),-56,-,4.6µM,?,6.5µM,-
O=C(CSc1nc(-c2ccco2)cc(C(F)(F)F)n1)N1CCN(c2cccc(Cl)c2)CC1,-,-,23µM,-,?,-
CCCNC(=O)CSc1nc(COc2ccccc2)nc2ccccc12,-66.6,-,?,-,-,-
O=C(CN1CCN(c2ccccc2O)CC1)Nc1nc(-c2ccc(F)c(F)c2)cs1,.,.,.,-,.,.
Cn1c(Nc2ccccc2)nc2cnc(-c3ccc(S(C)(=O)=O)cc3)cc21,.,.,.,-,.,.
CCc1ccc(-n2c(=O)c3c4c(sc3n(CC(=O)c3ccc(Cl)cc3)c2=O)CCC4)cc1,.,.,2.6µM,-,2.6µM,.
N=c1ccn(Cc2cccc(Cl)c2)cc1,?,-,2.1µM,-,2.6µM,-
COc1ccc(/C=C/C(=O)Oc2ccccc2Cl)cc1,.,.,.,-,.,.
CCn1nc(C)c(CNC(=O)[C@@H]2C[C@@H](O)CN2C2CCN(C(=O)c3cccc(OC)c3)CC2)c1C,.,.,.,-,.,.
COc1ccc(C2=NOC(Cn3nc(C(=O)NCc4ccco4)cc3-c3ccccc3)C2)cc1 (stereo unspecified),-,-,16µM,?,?,-
Cc1cscc(C)c1=S,-,-,-,18µM,-,-
CN1CCN(c2ncnc3c2ncn3[C@H]2CN(Cc3ccccc3)C[C@@H](CO)O2)CC1,-,-,-,-,?,-
CCOC(=O)c1cc(-c2ccccc2)n(CCC(=O)NCCc2ccc(OC)c(OC)c2)c1C,.,.,23µM,-,21µM,.
Cc1ccc(Sc2ccc([N+](=O)[O-])cc2[N+](=O)[O-])nc1,-188,23µM,2.9µM,-,2.6µM,16µM
CC(C)CN(CC1CN(C(=O)NCc2ccccc2)CCO1)C(=O)c1ccc2c(c1)OCO2 (stereo unspecified),.,.,.,-,.,.
COc1ccc(-c2nc(-c3ccc4c(c3)OCO4)[nH]c2-c2ccc(OC)cc2)cc1,?,?,?,-,?,18µM
O=C(Nc1c(Cl)cccc1Cl)C1=C(c2ccccc2)S(=O)(=O)CCO1,.,.,.,-,.,.
O=C1NC(Cc2ccc(O)cc2)c2nc3ccc(Cl)cc3c(=O)n2-c2cc3ccccc3cc21 (stereo unspecified),-,?,5.2µM,-,6.5µM,15µM
CN(C)c1cc(NC(=O)CNC(C)(C)C)c(O)c2c1C[C@@H]1C[C@H]3[C@H](N(C)C)C(=O)C(C(N)=O)=C(O)[C@@]3(O)C(=O)C1=C2O,.,.,.,-,.,.
CN(C(=O)c1cc(-c2ccccc2)c(N2CCOCC2)s1)C1CCS(=O)(=O)C1 (stereo unspecified),.,.,.,-,.,.
Cc1ccc(CN(CC(=O)N/N=C/c2ccccc2[N+](=O)[O-])S(=O)(=O)c2ccc(C)cc2)cc1,-,-,?,-,?,-
